Test in all cases: PBM; 200 nM protein, PBS
Common to all, as to settings: dsDNA, one strand shown

Assay [1] deals with CRX (Homo sapiens, UniProt O43186 26-111).
Another assay concerns the target T1, VENTX (Homo sapiens, UniProt O95231 78-163, Y115F).
T1 sequence: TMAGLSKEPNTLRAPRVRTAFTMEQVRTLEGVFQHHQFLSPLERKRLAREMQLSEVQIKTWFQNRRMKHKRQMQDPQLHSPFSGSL

For assay [2], the target named is HOXA2 (Homo sapiens, UniProt O43364 129-215, R185T).
Assay [3] addresses CRX (Homo sapiens, UniProt O43186 26-111, E42D).
The target in assay [4] is HOXA2 (Homo sapiens, UniProt O43364 129-215, R185K).
Sequence of HOXA2 (Homo sapiens, UniProt O43364 129-215, R185K) (O43364 129-215 R185K): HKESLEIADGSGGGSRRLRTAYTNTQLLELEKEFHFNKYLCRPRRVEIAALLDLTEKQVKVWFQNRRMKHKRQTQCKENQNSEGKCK
Assay [5] deals with CRX (Homo sapiens, UniProt O43186 26-111, R41L).
Sequence of CRX (Homo sapiens, UniProt O43186 26-111, R41L) (O43186 26-111 R41L): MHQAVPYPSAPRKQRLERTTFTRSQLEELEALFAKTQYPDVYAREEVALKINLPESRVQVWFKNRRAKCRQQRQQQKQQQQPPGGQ
Assay [6] addresses HOXC10 (Homo sapiens, UniProt Q9NYD6 254-340).
Assay [7] deals with HOXC10 (Homo sapiens, UniProt Q9NYD6 254-340, K271E).
Sequence of HOXC10 (Homo sapiens, UniProt Q9NYD6 254-340, K271E) (Q9NYD6 254-340 K271E): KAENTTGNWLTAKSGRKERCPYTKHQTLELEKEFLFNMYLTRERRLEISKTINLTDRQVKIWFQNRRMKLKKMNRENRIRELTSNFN
Assay [8] addresses PRRX1 (Homo sapiens, UniProt P54821 80-166, F113S).
Assay [9] deals with PRRX1 (Homo sapiens, UniProt P54821 80-166).
Sequence of PRRX1 (Homo sapiens, UniProt P54821 80-166) (P54821 80-166): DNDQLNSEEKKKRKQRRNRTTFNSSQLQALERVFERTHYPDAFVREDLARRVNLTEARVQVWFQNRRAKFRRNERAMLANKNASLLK
Assay [10] has as its target ALX4 (Homo sapiens, UniProt Q9H161 200-286).
Assay [11] addresses ALX4 (Homo sapiens, UniProt Q9H161 200-286, Q225E).
The target of assay [12] is ALX1 (Homo sapiens, UniProt Q15699 118-204, L144V).
Sequence of ALX1 (Homo sapiens, UniProt Q15699 118-204, L144V) (Q15699 118-204 L144V): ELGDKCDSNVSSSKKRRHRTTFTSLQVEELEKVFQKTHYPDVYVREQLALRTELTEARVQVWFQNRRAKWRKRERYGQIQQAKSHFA
For assay [13], the target named is ALX1 (Homo sapiens, UniProt Q15699 118-204, L144R).
Sequence of ALX1 (Homo sapiens, UniProt Q15699 118-204, L144R) (Q15699 118-204 L144R): as the sequence (Q15699 118-204 L144V) above, with V27R counted along it
Assay [14] has as its target HOXA2 (Homo sapiens, UniProt O43364 129-215, Y150S).
Assay [15] deals with ALX1 (Homo sapiens, UniProt Q15699 118-204).
Sequence of ALX1 (Homo sapiens, UniProt Q15699 118-204) (Q15699 118-204): as the sequence (Q15699 118-204 L144V) above, with V27L counted along it
Assay [16] deals with HOXA2 (Homo sapiens, UniProt O43364 129-215).
Sequence of HOXA2 (Homo sapiens, UniProt O43364 129-215) (O43364 129-215): as the sequence (O43364 129-215 R185K) above, with K57R counted along it
Assay [17] has as its target HOXB6 (Homo sapiens, UniProt P17509 132-218, K202E).
The target in assay [18] is HOXB6 (Homo sapiens, UniProt P17509 132-218).
Sequence of HOXB6 (Homo sapiens, UniProt P17509 132-218) (P17509 132-218): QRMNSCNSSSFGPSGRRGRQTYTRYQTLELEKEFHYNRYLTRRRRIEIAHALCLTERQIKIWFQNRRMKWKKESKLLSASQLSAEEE
In assay [19] the target is T2, NKX2-6 (Homo sapiens, UniProt A6NCS4 118-204, R150C).
T2 sequence: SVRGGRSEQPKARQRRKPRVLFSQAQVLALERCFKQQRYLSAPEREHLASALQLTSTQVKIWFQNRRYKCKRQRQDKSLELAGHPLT

For assay [20], the target named is T3, NKX2-6 (Homo sapiens, UniProt A6NCS4 118-204).
T3 sequence: T2 sequence with C33R

The target of assay [21] is PROP1 (Homo sapiens, UniProt O75360 56-141).
Sequence of PROP1 (Homo sapiens, UniProt O75360 56-141) (O75360 56-141): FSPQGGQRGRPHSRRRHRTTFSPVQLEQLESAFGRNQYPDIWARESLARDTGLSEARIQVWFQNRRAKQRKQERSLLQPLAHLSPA
Assay [22] has as its target PROP1 (Homo sapiens, UniProt O75360 56-141, R99H).
Assay [23] deals with VAX1 (Homo sapiens, UniProt Q5SQQ9 86-172).
Sequence of VAX1 (Homo sapiens, UniProt Q5SQQ9 86-172) (Q5SQQ9 86-172): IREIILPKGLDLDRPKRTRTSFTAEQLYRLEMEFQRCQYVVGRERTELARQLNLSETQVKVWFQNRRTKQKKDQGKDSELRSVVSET
Assay [24] addresses T4, NKX2-6 (Homo sapiens, UniProt A6NCS4 118-204, F151L).
T4 sequence: T2 sequence with C33R, F34L

The target in assay [25] is PROP1 (Homo sapiens, UniProt O75360 56-141, F88S).
Sequence of PROP1 (Homo sapiens, UniProt O75360 56-141, F88S) (O75360 56-141 F88S): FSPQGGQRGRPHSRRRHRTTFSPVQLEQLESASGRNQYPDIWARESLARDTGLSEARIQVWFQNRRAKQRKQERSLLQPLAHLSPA
Assay [26] deals with VAX1 (Homo sapiens, UniProt Q5SQQ9 86-172, T142I).
Sequence of VAX1 (Homo sapiens, UniProt Q5SQQ9 86-172, T142I) (Q5SQQ9 86-172 T142I): as the sequence (Q5SQQ9 86-172) above, with T57I counted along it
For assay [27], the target named is VAX1 (Homo sapiens, UniProt Q5SQQ9 86-172, K157R).
Sequence of VAX1 (Homo sapiens, UniProt Q5SQQ9 86-172, K157R) (Q5SQQ9 86-172 K157R): as the sequence (Q5SQQ9 86-172) above, with K72R counted along it
Assay [28] addresses T5, PAX4 (Homo sapiens, UniProt O43316 9-242, R200K).
T5 sequence: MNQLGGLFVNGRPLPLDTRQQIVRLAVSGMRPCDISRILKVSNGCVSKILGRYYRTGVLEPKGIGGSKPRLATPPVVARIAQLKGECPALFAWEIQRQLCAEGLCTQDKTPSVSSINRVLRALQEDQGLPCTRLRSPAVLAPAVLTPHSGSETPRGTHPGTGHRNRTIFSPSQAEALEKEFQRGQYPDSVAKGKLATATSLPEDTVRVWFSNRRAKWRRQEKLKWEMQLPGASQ

Assay [29] addresses T6, PAX4 (Homo sapiens, UniProt O43316 9-242).
T6 sequence: T5 sequence with K192R

Assay [30] has as its target T7, PAX4 (Homo sapiens, UniProt O43316 9-242, R200Q).
T7 sequence: T5 sequence with K192Q

For assay [31], the target named is T8, PAX4 (Homo sapiens, UniProt O43316 9-242, F177V).
T8 sequence: T5 sequence with F169V, K192R

Assay [32] concerns the target T9, PAX4 (Homo sapiens, UniProt O43316 9-242, F177Y).
T9 sequence: T5 sequence with F169Y, K192R

The target in assay [33] is T10, PAX4 (Homo sapiens, UniProt O43316 9-242, R227W).
T10 sequence: T5 sequence with K192R, R219W

The next assay has as its target PITX2 (Homo sapiens, UniProt Q99697 72-157).

Substitutions are numbered along the chain they refer to.

Sequence of CRX (Homo sapiens, UniProt O43186 26-111, E42D) (O43186 26-111 E42D): as the sequence (O43186 26-111 R41L) above, with L16R, E17D counted along it
Sequence of CRX (Homo sapiens, UniProt O43186 26-111) (O43186 26-111): as the sequence (O43186 26-111 R41L) above, with L16R counted along it
Sequence of PRRX1 (Homo sapiens, UniProt P54821 80-166, F113S) (P54821 80-166 F113S): as the sequence (P54821 80-166) above, with F34S counted along it
Sequence of HOXA2 (Homo sapiens, UniProt O43364 129-215, R185T) (O43364 129-215 R185T): as the sequence (O43364 129-215 R185K) above, with K57T counted along it
Sequence of HOXC10 (Homo sapiens, UniProt Q9NYD6 254-340) (Q9NYD6 254-340): as the sequence (Q9NYD6 254-340 K271E) above, with E18K counted along it
Sequence of ALX4 (Homo sapiens, UniProt Q9H161 200-286, Q225E) (Q9H161 200-286 Q225E): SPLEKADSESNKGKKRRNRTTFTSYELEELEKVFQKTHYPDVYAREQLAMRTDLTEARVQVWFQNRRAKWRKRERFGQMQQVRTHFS
Sequence of ALX4 (Homo sapiens, UniProt Q9H161 200-286) (Q9H161 200-286): as the sequence (Q9H161 200-286 Q225E) above, with E26Q counted along it
Sequence of HOXA2 (Homo sapiens, UniProt O43364 129-215, Y150S) (O43364 129-215 Y150S): as the sequence (O43364 129-215 R185K) above, with Y22S, K57R counted along it
Sequence of HOXB6 (Homo sapiens, UniProt P17509 132-218, K202E) (P17509 132-218 K202E): as the sequence (P17509 132-218) above, with K71E counted along it
Sequence of PROP1 (Homo sapiens, UniProt O75360 56-141, R99H) (O75360 56-141 R99H): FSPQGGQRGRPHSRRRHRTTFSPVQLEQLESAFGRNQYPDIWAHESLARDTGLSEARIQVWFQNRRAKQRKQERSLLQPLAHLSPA

For the sequence GTGATTAA, the binding signal in the assay with CRX [1] was 12.3 upbm affinity estimate (log intensity, higher = more binding, comparable within an allelic series); with VENTX, 11.5 upbm affinity estimate (log intensity, higher = more binding, comparable within an allelic series); with HOXA2 [2], 12.7 upbm affinity estimate (log intensity, higher = more binding, comparable within an allelic series); in the assay with CRX [3] it was 12.2 upbm affinity estimate (log intensity, higher = more binding, comparable within an allelic series); with HOXA2 [4] it was 13.2 upbm affinity estimate (log intensity, higher = more binding, comparable within an allelic series); with CRX [5] it was 11.7 upbm affinity estimate (log intensity, higher = more binding, comparable within an allelic series).
In the case of CATCATAA, the binding signal in the assay with CRX [1] was 10.1 upbm affinity estimate (log intensity, higher = more binding, comparable within an allelic series); with HOXC10 [6] it was 11.7 upbm affinity estimate (log intensity, higher = more binding, comparable within an allelic series); with CRX [3], 10 upbm affinity estimate (log intensity, higher = more binding, comparable within an allelic series); in the assay with HOXC10 [7], 11.3 upbm affinity estimate (log intensity, higher = more binding, comparable within an allelic series); with CRX [5], 9.57 upbm affinity estimate (log intensity, higher = more binding, comparable within an allelic series).
Regarding ACTGCGTG, the binding signal with CRX [1] is 8.27 upbm affinity estimate (log intensity, higher = more binding, comparable within an allelic series); with PRRX1 [8], 9.32 upbm affinity estimate (log intensity, higher = more binding, comparable within an allelic series); in the assay with CRX [3], 8.35 upbm affinity estimate (log intensity, higher = more binding, comparable within an allelic series); with CRX [5] it was 8.29 upbm affinity estimate (log intensity, higher = more binding, comparable within an allelic series); in the assay with PRRX1 [9] it was 9.57 upbm affinity estimate (log intensity, higher = more binding, comparable within an allelic series).
Turning to ACCGGGCG, the binding signal was 7.62 upbm affinity estimate (log intensity, higher = more binding, comparable within an allelic series) with CRX [1]; 7.78 upbm affinity estimate (log intensity, higher = more binding, comparable within an allelic series) with ALX4 [10]; 7.99 upbm affinity estimate (log intensity, higher = more binding, comparable within an allelic series) in the assay with ALX4 [11]; 6.76 upbm affinity estimate (log intensity, higher = more binding, comparable within an allelic series) with HOXA2 [2]; 7.73 upbm affinity estimate (log intensity, higher = more binding, comparable within an allelic series) with CRX [3]; 6.09 upbm affinity estimate (log intensity, higher = more binding, comparable within an allelic series) with ALX1 [12]. Also, the binding signal with HOXA2 [4] is 10.3 upbm affinity estimate (log intensity, higher = more binding, comparable within an allelic series); in the assay with ALX1 [13], 6.25 upbm affinity estimate (log intensity, higher = more binding, comparable within an allelic series); with HOXA2 [14] it was 10.3 upbm affinity estimate (log intensity, higher = more binding, comparable within an allelic series); in the assay with CRX [5], 7.79 upbm affinity estimate (log intensity, higher = more binding, comparable within an allelic series); with ALX1 [15], 6.19 upbm affinity estimate (log intensity, higher = more binding, comparable within an allelic series); with HOXA2 [16] it was 7.26 upbm affinity estimate (log intensity, higher = more binding, comparable within an allelic series).
On to CAGGGCGG, for which the binding signal in the assay with CRX [1] is 8.46 upbm affinity estimate (log intensity, higher = more binding, comparable within an allelic series); with HOXB6 [17], 8.95 upbm affinity estimate (log intensity, higher = more binding, comparable within an allelic series); with CRX [3], 8.33 upbm affinity estimate (log intensity, higher = more binding, comparable within an allelic series); with CRX [5], 8.31 upbm affinity estimate (log intensity, higher = more binding, comparable within an allelic series); with HOXB6 [18], 8.83 upbm affinity estimate (log intensity, higher = more binding, comparable within an allelic series).
Take ACTTTATC: the binding signal is 10.6 upbm affinity estimate (log intensity, higher = more binding, comparable within an allelic series) with CRX [1] and 10.4 upbm affinity estimate (log intensity, higher = more binding, comparable within an allelic series) with CRX [3].
On to CACCACGC, for which the binding signal in the assay with CRX [1] is 8.26 upbm affinity estimate (log intensity, higher = more binding, comparable within an allelic series); with PRRX1 [8] it was 9.44 upbm affinity estimate (log intensity, higher = more binding, comparable within an allelic series); with NKX2-6 [19], 9.32 upbm affinity estimate (log intensity, higher = more binding, comparable within an allelic series); with CRX [3], 8.36 upbm affinity estimate (log intensity, higher = more binding, comparable within an allelic series); with ALX1 [12], 6.3 upbm affinity estimate (log intensity, higher = more binding, comparable within an allelic series); in the assay with NKX2-6 [20], 9.32 upbm affinity estimate (log intensity, higher = more binding, comparable within an allelic series). Besides, the binding signal in the assay with ALX1 [13] is 6.36 upbm affinity estimate (log intensity, higher = more binding, comparable within an allelic series); with PROP1 [21] it was 6.81 upbm affinity estimate (log intensity, higher = more binding, comparable within an allelic series); in the assay with PROP1 [22], 6.8 upbm affinity estimate (log intensity, higher = more binding, comparable within an allelic series); with VAX1 [23] it was 7.04 upbm affinity estimate (log intensity, higher = more binding, comparable within an allelic series); in the assay with NKX2-6 [24] it was 9.49 upbm affinity estimate (log intensity, higher = more binding, comparable within an allelic series); with PROP1 [25], 6.67 upbm affinity estimate (log intensity, higher = more binding, comparable within an allelic series). In addition, the binding signal was 7.3 upbm affinity estimate (log intensity, higher = more binding, comparable within an allelic series) with VAX1 [26]; 8.34 upbm affinity estimate (log intensity, higher = more binding, comparable within an allelic series) with CRX [5]; 6.37 upbm affinity estimate (log intensity, higher = more binding, comparable within an allelic series) with ALX1 [15]; 9.04 upbm affinity estimate (log intensity, higher = more binding, comparable within an allelic series) in the assay with PRRX1 [9]; 7.04 upbm affinity estimate (log intensity, higher = more binding, comparable within an allelic series) in the assay with VAX1 [27].
Consider CCACGCCA, for which the binding signal with CRX [1] was 8.11 upbm affinity estimate (log intensity, higher = more binding, comparable within an allelic series); in the assay with PAX4 [28] it was 9.43 upbm affinity estimate (log intensity, higher = more binding, comparable within an allelic series); with PAX4 [29] it was 9.33 upbm affinity estimate (log intensity, higher = more binding, comparable within an allelic series); with CRX [3], 8.32 upbm affinity estimate (log intensity, higher = more binding, comparable within an allelic series); with PAX4 [30] it was 9.45 upbm affinity estimate (log intensity, higher = more binding, comparable within an allelic series); with PAX4 [31] it was 9.5 upbm affinity estimate (log intensity, higher = more binding, comparable within an allelic series). Moreover, the binding signal in the assay with PAX4 [32] is 9.5 upbm affinity estimate (log intensity, higher = more binding, comparable within an allelic series); with PAX4 [33] it was 9.53 upbm affinity estimate (log intensity, higher = more binding, comparable within an allelic series); with CRX [5], 8.24 upbm affinity estimate (log intensity, higher = more binding, comparable within an allelic series).
With ACTATCCG, the binding signal with CRX [1] was 9.31 upbm affinity estimate (log intensity, higher = more binding, comparable within an allelic series); with CRX [3] it was 9.26 upbm affinity estimate (log intensity, higher = more binding, comparable within an allelic series).
As to AAAGATTA, the binding signal with CRX [1] was 12.9 upbm affinity estimate (log intensity, higher = more binding, comparable within an allelic series); with PAX4 [28] it was 10.9 upbm affinity estimate (log intensity, higher = more binding, comparable within an allelic series); in the assay with PAX4 [29], 11.2 upbm affinity estimate (log intensity, higher = more binding, comparable within an allelic series); with CRX [3], 12.8 upbm affinity estimate (log intensity, higher = more binding, comparable within an allelic series); with PAX4 [30] it was 11.1 upbm affinity estimate (log intensity, higher = more binding, comparable within an allelic series); with PITX2, 12.3 upbm affinity estimate (log intensity, higher = more binding, comparable within an allelic series). The binding signal in the assay with PAX4 [31] is 10.3 upbm affinity estimate (log intensity, higher = more binding, comparable within an allelic series); in the assay with CRX [5], 12.6 upbm affinity estimate (log intensity, higher = more binding, comparable within an allelic series).
As for AATGCTAA, the binding signal with CRX [1] was 10.4 upbm affinity estimate (log intensity, higher = more binding, comparable within an allelic series); with PAX4 [29], 10.9 upbm affinity estimate (log intensity, higher = more binding, comparable within an allelic series); with CRX [3], 10.3 upbm affinity estimate (log intensity, higher = more binding, comparable within an allelic series); with PAX4 [31] it was 10.1 upbm affinity estimate (log intensity, higher = more binding, comparable within an allelic series); with PAX4 [32], 10.2 upbm affinity estimate (log intensity, higher = more binding, comparable within an allelic series); with PAX4 [33], 10.2 upbm affinity estimate (log intensity, higher = more binding, comparable within an allelic series).

The values are drawn from publication PMC11006913.
